Results on eight targets are retold here after the supplement of paper PMC10849652.

What all share (experiment): log2 fold change, soluble protein after heating vs DMSO (PISA); higher = thermal stabilisation; K562 cells, 10 uM, 30 min; active = over 0.2 and 3.5 SD of the protein, either way, in both replicates (recomputed)
Compound in one assay: Cc1nc(Nc2ncc(C(=O)Nc3c(C)cccc3Cl)s2)cc(N2CCN(CCO)CC2)n1 [dasatinib]
The essentials: (§1)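 For each measurement, 10 μM compound was applied for 30 min to K562 cells at 2×10^6 cells/mL. Aliquots were heated for 3 min across 48°C-58°C, pooled, and extracted in PBS with 0.5% NP-40 at 4°C; the supernatant after 21,000xg for 90 min was soluble protein. This was quantified by TMTpro 16plex LC-MS/MS with channel sums equalised, and thermal stability was reported relative to control samples from duplicates, on a log2 fold-change scale.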

Compound in another assay: Cn1cncc1[C@@](N)(c1ccc(Cl)cc1)c1ccc2c(c1)c(-c1cccc(Cl)c1)cc(=O)n2C [tipifarnib]
Summed up:
as §1

Compound in the next assay: Cc1cn(-c2cc(NC(=O)c3ccc(C)c(Nc4nccc(-c5cccnc5)n4)c3)cc(C(F)(F)F)c2)cn1 [nilotinib]
The essentials:
as §1

Compound in assay [1]: Cc1nc(Nc2n[nH]c3c2CN(C(=O)N[C@H](CN(C)C)c2ccccc2)C3(C)C)c2sccc2n1
Summed up:
as §1

Compound in assay [2]: Cc1ncc(-c2ccnc(Nc3ccc(S(C)(=O)=O)cc3)n2)n1C(C)C
The essentials:
as §1

Compound in assay [3]: Cn1cc(-c2ccc3nnc(C(F)(F)c4ccc5ncccc5c4)n3n2)cn1
Summed up: as §1

Compound in another assay: FC(F)(F)c1ccc(/C=C/c2nc(COc3ccc(CCCCn4ccnn4)cc3)co2)cc1 [mubritinib]
The essentials:
as §1

Compound in assay [4]: Cc1cccc(CC(=O)N2CCc3c2ccc(-c2cn(C)c4ncnc(N)c24)c3F)n1
The essentials:
as §1

Compound in another assay: Cc1ccc(NC(=O)c2ccc(CN3CC[C@H](N(C)C)C3)c(C(F)(F)F)c2)cc1Nc1nccc(-c2cncnc2)n1 [bafetinib]
The essentials: as §1

Compound in assay [5]: Cn1cc(-c2ccc3c(c2)CCN3C(=O)Cc2cccc(C(F)(F)F)c2)c2c(N)ncnc21
The essentials: as §1

Targets with a hit are over-represented here; the source holds about 7,900 in all. About 0.6% of all pairs of compound and target were hits. A number with no mark means an inactive call.

UniProt Q9BZD2, sequence (Q9BZD2 whole entry, looked up): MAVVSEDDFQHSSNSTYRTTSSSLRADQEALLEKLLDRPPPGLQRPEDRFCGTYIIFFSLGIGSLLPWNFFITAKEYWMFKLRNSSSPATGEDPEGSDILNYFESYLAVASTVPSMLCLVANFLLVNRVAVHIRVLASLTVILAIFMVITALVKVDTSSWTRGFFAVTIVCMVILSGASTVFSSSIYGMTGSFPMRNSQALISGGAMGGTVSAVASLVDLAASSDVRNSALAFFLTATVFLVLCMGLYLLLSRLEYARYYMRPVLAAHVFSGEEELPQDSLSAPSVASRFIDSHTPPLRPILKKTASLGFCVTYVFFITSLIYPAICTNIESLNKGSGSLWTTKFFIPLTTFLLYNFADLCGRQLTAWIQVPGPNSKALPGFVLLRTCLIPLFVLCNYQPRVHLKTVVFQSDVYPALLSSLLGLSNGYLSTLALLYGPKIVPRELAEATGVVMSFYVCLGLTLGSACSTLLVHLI
UniProt Q9NS93, sequence (Q9NS93 whole entry, looked up): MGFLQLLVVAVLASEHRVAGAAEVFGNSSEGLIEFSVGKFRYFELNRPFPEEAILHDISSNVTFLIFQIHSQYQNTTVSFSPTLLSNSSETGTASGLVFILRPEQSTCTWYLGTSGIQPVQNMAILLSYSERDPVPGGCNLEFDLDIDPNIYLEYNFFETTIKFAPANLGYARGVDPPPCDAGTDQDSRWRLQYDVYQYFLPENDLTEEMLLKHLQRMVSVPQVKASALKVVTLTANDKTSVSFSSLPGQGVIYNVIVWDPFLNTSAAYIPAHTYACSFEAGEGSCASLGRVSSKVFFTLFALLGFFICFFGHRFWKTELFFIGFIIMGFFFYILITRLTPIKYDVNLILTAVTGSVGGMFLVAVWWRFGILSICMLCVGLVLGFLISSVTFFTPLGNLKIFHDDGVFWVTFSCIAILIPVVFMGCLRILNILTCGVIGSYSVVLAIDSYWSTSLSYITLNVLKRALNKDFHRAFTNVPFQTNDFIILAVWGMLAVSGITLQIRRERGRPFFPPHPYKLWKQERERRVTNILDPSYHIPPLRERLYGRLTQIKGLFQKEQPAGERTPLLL
UniProt Q8N9U0, sequence (Q8N9U0 whole entry, looked up): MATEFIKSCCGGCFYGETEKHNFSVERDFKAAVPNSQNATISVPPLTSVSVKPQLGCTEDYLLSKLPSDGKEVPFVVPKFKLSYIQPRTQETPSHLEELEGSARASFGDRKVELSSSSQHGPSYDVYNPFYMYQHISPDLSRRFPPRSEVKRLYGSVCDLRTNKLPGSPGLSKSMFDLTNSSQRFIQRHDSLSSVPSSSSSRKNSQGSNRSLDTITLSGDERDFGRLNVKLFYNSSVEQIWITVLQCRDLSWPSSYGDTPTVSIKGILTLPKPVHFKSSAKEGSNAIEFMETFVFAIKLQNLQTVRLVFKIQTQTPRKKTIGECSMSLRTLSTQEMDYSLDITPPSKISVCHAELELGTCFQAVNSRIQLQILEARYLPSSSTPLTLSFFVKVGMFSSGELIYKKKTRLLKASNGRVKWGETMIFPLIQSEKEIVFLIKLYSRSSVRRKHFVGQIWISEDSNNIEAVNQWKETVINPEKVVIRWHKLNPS
UniProt P78382, sequence (P78382 whole entry, looked up): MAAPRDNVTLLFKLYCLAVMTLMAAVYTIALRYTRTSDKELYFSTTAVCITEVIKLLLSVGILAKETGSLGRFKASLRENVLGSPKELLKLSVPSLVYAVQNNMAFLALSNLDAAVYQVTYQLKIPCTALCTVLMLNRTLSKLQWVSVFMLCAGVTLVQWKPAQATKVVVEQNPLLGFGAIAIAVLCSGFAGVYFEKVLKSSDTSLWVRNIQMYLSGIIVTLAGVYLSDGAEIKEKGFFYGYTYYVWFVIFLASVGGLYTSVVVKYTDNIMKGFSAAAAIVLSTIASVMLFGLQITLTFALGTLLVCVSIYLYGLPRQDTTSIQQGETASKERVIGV
UniProt O94901, sequence (O94901 whole entry, looked up): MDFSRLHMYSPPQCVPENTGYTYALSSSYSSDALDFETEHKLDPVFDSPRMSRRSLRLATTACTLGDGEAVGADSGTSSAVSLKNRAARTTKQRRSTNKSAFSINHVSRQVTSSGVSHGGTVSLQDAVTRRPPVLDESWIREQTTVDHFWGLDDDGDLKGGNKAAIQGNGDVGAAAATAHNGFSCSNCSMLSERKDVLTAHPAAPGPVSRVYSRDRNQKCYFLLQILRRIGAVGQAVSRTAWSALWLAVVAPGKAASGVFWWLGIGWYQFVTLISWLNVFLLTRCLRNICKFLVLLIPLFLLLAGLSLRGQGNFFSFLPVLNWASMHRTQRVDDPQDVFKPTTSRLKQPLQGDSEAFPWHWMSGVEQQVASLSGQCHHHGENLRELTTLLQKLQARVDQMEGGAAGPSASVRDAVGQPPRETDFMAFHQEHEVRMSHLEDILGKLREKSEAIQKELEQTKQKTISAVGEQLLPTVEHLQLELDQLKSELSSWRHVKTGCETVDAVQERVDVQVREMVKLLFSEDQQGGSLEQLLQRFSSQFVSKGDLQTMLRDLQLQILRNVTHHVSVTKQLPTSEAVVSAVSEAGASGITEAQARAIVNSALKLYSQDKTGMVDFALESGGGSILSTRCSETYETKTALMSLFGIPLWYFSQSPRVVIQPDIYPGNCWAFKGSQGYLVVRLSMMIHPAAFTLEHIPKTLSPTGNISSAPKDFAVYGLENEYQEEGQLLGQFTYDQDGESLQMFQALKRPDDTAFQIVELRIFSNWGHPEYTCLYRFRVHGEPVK
UniProt Q9NRH2, sequence (Q9NRH2 whole entry, looked up): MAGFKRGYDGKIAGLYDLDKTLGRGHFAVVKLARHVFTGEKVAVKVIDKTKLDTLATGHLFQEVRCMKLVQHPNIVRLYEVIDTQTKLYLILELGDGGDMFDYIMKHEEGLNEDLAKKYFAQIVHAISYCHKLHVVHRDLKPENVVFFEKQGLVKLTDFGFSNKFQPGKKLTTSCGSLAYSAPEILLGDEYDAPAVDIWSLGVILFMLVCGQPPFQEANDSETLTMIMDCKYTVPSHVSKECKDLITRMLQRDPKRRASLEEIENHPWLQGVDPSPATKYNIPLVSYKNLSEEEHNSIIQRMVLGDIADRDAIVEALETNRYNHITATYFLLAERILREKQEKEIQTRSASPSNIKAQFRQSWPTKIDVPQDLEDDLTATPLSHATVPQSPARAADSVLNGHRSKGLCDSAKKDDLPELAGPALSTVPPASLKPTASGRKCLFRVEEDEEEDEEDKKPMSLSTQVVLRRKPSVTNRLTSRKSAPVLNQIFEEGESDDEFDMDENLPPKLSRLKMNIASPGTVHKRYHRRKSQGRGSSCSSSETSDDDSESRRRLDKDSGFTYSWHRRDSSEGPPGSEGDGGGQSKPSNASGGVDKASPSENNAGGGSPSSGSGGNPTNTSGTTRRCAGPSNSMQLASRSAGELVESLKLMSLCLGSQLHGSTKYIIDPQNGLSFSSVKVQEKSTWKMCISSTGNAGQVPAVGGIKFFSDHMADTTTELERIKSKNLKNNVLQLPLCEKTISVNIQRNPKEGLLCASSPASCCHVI
UniProt Q13428, sequence (Q13428 whole entry, looked up): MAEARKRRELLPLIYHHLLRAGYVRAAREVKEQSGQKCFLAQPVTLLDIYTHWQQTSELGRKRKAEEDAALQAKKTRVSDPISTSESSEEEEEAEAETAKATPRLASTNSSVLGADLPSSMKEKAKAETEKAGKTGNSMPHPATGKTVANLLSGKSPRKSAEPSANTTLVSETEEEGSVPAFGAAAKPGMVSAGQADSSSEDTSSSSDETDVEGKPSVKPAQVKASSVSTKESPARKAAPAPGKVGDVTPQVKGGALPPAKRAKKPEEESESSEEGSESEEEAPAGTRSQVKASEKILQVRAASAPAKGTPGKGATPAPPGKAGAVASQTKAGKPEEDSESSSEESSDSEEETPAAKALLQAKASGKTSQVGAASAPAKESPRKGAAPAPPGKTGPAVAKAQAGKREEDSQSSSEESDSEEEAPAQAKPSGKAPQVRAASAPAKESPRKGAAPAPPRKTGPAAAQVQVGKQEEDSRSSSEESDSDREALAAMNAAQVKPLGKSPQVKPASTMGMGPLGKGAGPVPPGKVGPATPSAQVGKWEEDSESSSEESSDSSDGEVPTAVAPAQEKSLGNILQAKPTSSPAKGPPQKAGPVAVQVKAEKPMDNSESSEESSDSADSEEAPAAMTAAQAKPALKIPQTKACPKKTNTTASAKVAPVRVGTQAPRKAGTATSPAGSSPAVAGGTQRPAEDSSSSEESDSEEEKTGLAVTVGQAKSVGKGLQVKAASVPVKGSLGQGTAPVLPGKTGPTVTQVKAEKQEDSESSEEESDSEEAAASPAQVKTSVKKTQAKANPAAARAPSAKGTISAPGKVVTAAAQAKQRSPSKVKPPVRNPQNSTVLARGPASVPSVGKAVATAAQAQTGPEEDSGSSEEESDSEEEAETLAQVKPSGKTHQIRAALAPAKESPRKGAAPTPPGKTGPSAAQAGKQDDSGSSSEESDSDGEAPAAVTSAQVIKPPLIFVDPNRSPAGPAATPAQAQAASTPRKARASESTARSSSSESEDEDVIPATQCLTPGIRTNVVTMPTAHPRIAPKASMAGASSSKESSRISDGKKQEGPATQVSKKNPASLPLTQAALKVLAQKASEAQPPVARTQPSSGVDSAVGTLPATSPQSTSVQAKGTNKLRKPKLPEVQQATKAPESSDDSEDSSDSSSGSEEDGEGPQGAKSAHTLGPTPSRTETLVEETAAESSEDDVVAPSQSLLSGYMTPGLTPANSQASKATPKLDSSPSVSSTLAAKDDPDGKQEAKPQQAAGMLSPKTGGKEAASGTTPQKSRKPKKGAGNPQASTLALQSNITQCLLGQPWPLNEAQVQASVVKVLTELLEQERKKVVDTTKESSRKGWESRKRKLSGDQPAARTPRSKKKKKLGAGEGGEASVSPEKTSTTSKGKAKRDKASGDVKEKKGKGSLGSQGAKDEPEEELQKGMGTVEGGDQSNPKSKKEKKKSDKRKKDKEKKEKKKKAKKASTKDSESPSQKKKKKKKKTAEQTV

Take SNRK (UniProt Q9NRH2): the log2 fold change in the assay with dasatinib was -0.061; with tipifarnib, -0.079.
TC2N (UniProt Q8N9U0): the log2 fold change is 0.052 with nilotinib; -0.71 (active) in assay [1]; 0.068 in the assay with dasatinib; -0.024 in [2]; -0.153 in [3]; 0.176 with mubritinib.
In the case of TCOF1 isoform 3 (UniProt Q13428), the log2 fold change was -0.005 in assay [4] and -0.419 in [3].
For SLC29A3 (UniProt Q9BZD2), the log2 fold change with bafetinib is -0.111; in the assay with nilotinib it was -0.055; in [1], 0.127; with dasatinib, -0.059; in assay [2] it was 0.012; in [5], 0.167. Besides, the figures for the log2 fold change (in [3]; with tipifarnib; in the assay with mubritinib) were 0.102, 0.035 and 0.005, respectively.
Regarding TBC1D2 (UniProt Q9BYX2), the log2 fold change in [4] is 0.213; with mubritinib, -0.085.
As to TM7SF3 (UniProt Q9NS93), the log2 fold change with bafetinib was -0.147; in the assay with nilotinib, -0.004; in [1] it was 0.005; with dasatinib it was 0.005; in assay [2], -0.029; in assay [5] it was -0.034. The log2 fold change in [3] was 0.034; with tipifarnib it was 0.019; with mubritinib it was 0.147.
Turning to SLC35A1 (UniProt P78382), the log2 fold change is 0.005 in the assay with bafetinib; -0.009 in the assay with nilotinib; -0.055 in assay [1]; 0.036 with dasatinib; -0.02 in [2]; 0.03 in assay [5]. Besides, the log2 fold change in [3] was 0.067; with tipifarnib, -0.022; with mubritinib, 0.049.
On to SUN1 isoform 9 (UniProt O94901), for which the log2 fold change in assay [4] is -0.036; with nilotinib, -0.014; in assay [1], -0.115; with dasatinib, 0.007; in [2] it was -0.018; in assay [5], -0.141. Besides, the log2 fold change was -0.055 in [3], 0.039 in the assay with tipifarnib and -0.021 with mubritinib.
